Rows were chosen to be rich in hits. Some 4% of all compounds tested hit in one or more screens of this group.
D1 potentiator: Potentiators of Human D1 Dopamine Receptor: qHTS | hit rate 0.036% among 360,000 | AID 504651, 2011 | potentiation, % at 10 µM | HEK293 TREx D1 cells, calcium flux, dopamine EC20 potentiation | D(1A) dopamine receptor (Homo sapiens), P21728; in the data active = potentiation above about 30%; also: 0% is about no effect
Target sequence (P21728 whole entry, looked up): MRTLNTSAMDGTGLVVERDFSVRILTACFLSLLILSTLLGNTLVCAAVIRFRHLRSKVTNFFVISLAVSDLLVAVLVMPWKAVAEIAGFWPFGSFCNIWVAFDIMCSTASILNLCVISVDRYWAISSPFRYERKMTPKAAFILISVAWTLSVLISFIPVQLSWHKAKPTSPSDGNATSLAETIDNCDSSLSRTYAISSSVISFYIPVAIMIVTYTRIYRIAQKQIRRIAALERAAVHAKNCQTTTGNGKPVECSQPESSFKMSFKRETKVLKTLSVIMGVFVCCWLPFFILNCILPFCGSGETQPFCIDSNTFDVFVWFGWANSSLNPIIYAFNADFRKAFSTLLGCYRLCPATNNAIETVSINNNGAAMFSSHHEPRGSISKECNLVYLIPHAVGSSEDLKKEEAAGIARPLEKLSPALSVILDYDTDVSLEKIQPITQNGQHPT
TRHR PAM: qHTS for Small Molecule Agonists and Allosteric Enhancers of Human TRH Receptor: Primary Screen for Enhancers | AID 493056, 2011 | hit rate 0.66% among 360,000 | Thyrotropin-releasing hormone receptor (Homo sapiens), P34981 | enhancement, % at 2 µM | TRHR cells, fluo-8 calcium fluorescence, EC20 TRH enhancement; in the data active = enhancement above about 30%; also: 0% is about no effect
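TRHR-expressing cells loaded with fluo-8 calcium dye were read kinetically (ex 480/em 530) during compound addition, then stimulated with an EC20 of TRH (10 nM final). Enhancement of the Gq-mediated intracellular calcium response was scored.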
D1 antag: Antagonist of Human D 1 Dopamine Receptor: qHTS; HEK293 TREx D1 cells, calcium flux, dopamine EC80; active compounds read low; activity change, negative = inhibition, % at 10 µM; hit rate 3.2% among 360,000; D(1A) dopamine receptor (Homo sapiens), P21728; in the data active = activity change below about -30%; also: % is scaled to controls: 0 for no effect and ±100 for the full control effect
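Using tetracycline-induced force-coupled D1 Hek293 cells and a calcium dye, signals were followed for 180 s after compound, then for 180 s after EC80 dopamine, to detect inhibitors.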
GRP78 ERSR act: qHTS for Inducers of the Endoplasmic Reticulum Stress Response (ERSR) in Human Glioma: qHTS; U87-MG GRP78 promoter luciferase reporter, 16 h; Potency, µM, for inactives: top-dose activation, actives largely listed as activators; hit rate 0.02% among 420,000; active = well fitted activation curve with a large enough effect; also: potency is read from the fitted curve at half-maximal effect; series mostly up to about 76 µM; % of control where 0% means no effect; nearly all actives have a fitted effect of over 35% in size
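Stably transfected U87-MG glioma cells carrying a GRP78-based luciferase sensor; 16 h compound incubation. Luminescence end-point read 10 min after Bright-Glo addition at room temperature.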
D1 agonist: Allosteric Agonists of the Human D1 Dopamine Receptor: qHTS; D(1A) dopamine receptor (Homo sapiens), P21728; HEK293 T-REx D1 cells, calcium flux, agonist mode; activation, % at 2 µM; hit rate 1% among 360,000; AID 504660, 2011; also: 0% is about no effect
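Agonism was scored from calcium flux recorded over 180 s (1 read/s) after pintool compound addition, following a 10-cycle baseline. Cells were inducible force-coupled HEK293 TREx D1, plated overnight at 30 C and loaded with no-wash calcium dye.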
TRHR agonist: qHTS for Small Molecule Agonists and Allosteric Enhancers of Human TRH Receptor: Primary Screen for Agonists; Thyrotropin-releasing hormone receptor (Homo sapiens), P34981; TRHR cells, calcium flux fluo-8, FDSS agonist mode; activation, % at 2 µM; hit rate 0.18% among 360,000; AID 493084, 2011; also: 0% is about no effect
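TRHR-expressing cells, plated overnight in medium with 10% serum, were loaded with fluo-8 calcium dye at room temperature. After a 10 s baseline, library compound was pin-added and calcium release was recorded kinetically (ex 480/em 530) as agonist response.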
* marks the source's active call; other numbers are inactive results; nt = no result given. Rule as the data show it, unless noted: active = activation above about 30%; inactive = the rest.

SMILES	D1 potentiator	TRHR PAM	D1 antag	GRP78 ERSR act	D1 agonist	TRHR agonist
Cc1ccc(S(=O)(=O)N2CCN(C(=O)c3ccnn3C)CC2)cc1C	-4.5	-6.0	-33.6*	-0.3%	1.5	-0.4
CC(C)(C)n1ncc2c(=O)n(Cc3ccc(SC(=O)O)cc3Cl)cnc21	nt	nt	nt	-3.2%	nt	nt
O=C(Cc1nnc(CNC(=O)c2ccccc2)o1)Nc1cc(C(F)(F)F)ccc1Cl	-4.3	-0.4	17.9	nt	0.5	0.1
NC(=O)c1ccc(SCC(=O)OCC(=O)N2CCCC2=O)c([N+](=O)[O-])c1	-1.4	-0.2	-43.2*	-4.1%	0.6	0.0
CCCN(C(=O)CCNC(=O)c1ccc(Cl)cc1)c1c(N)n(Cc2ccccc2)c(=O)[nH]c1=O	nt	-3.6	-31.5*	-5.1%	9.6	-0.5
Clc1ccc(OCc2nc(-c3ccc(Br)o3)no2)cc1	-1.7	6.1	-40.0*	-3.5%	2.1	0.3
CC(C)C[C@@H](CN=[N+]=[N-])N1CCN(CCc2ccccc2)CCC1=O	nt	nt	nt	-2.6%	nt	nt
COc1cccc(-c2ccc3ncnc(NCc4cccc(F)c4)c3c2)c1	2.0	-6.6	-3.2	nt	5.1	0.7
O=c1c(Cl)c(Cl)cnn1Cc1nnc(-c2ccccc2Br)o1	18.9	39.0*	-24.0	-13.1%	235.9*	1.0
N#C/C(=C\c1ccc(N2CCOCC2)o1)C(=O)Nc1ccc(O)cc1	3.0	1.7	-23.3	4.8%	41.0*	17.2
Cc1ccc(S(=O)(=O)N2CCC(=O)N(C(CO)Cc3ccccc3)CC2)cc1 (configuration not stated)	-2.9	3.4	-43.1*	-3.4%	-1.1	0.1
COc1cc2c(cc1OC)-c1nnnn1C(C)(C)C2	-0.1	10.5	4.1	-5.1%	2.9	0.3
Cc1nc2sc(C)c(C)n2c(=O)c1S(=O)(=O)N1CCN(c2ccccc2F)CC1	-4.6	34.9*	-29.4	-3.3%	3.6	0.0
COc1ccc(C(=O)NNC(=O)C(NC(=O)c2ccccc2NC(=O)c2ccco2)C(C)C)cc1 (configuration not stated)	-0.5	0.3	-3.5	-2.3%	2.0	-0.2
Brc1ccc(/C=C2\C=Cc3ccccc32)cc1	nt	nt	nt	11.3%	nt	nt
CCCC(=O)N1CCC1(C)C(=O)Nc1cc(OC)c(OC)c(OC)c1 (configuration not stated)	nt	nt	nt	-0.7%	nt	nt
Fc1ccc(NC(=S)NCc2cccnc2)cc1	2.9	0.3	-4.2	-2.7%	2.8	0.5
COc1ccc(C)cc1N(CC(=O)NCCSCc1ccco1)S(=O)(=O)c1ccc(C)cc1	-4.0	33.3*	-8.1	-2.7%	25.5	-0.3
CC(=O)c1c(C)[nH]c2ccc(OCC(O)CNCCc3ccccc3)cc12 (configuration not stated)	nt	nt	nt	-1.2%	nt	nt
CCOC(=O)CCCCC(=O)c1[nH]c(=O)[nH]c1CSc1nc(C)cc(C)n1	-7.3	-3.2	15.0	0.9%	1.6	-0.1
COc1ccc(NC(=O)Nc2sc(NS(=O)(=O)c3ccccc3)nc2C)cc1	-3.5	1.5	-38.8*	-1.5%	4.0	-0.9
Cc1ccc(-c2nnc(SCCOc3ccccc3)o2)cc1	2.8	2.6	1.8	nt	80.9*	-0.6
Cc1ccc(Cl)cc1NS(=O)(=O)c1ccc(-n2cccn2)cc1	-10.2	-0.1	-30.2*	-4.6%	12.9	-0.3
O=C(COc1ccccc1[N+](=O)[O-])N1CCN(S(=O)(=O)c2ccccc2)CC1	-11.1	2.9	-95.5*	-2.0%	1.6	0.0
Clc1cccc(-n2ncc3c(NC4CCCCCC4)ncnc32)c1	0.1	2.5	-18.6	1.5%	-1.0	0.5
Cc1cccc2c(N3CCCC3)nc(CNS(=O)(=O)c3ccc4ccccc4c3)nc12	nt	nt	nt	-6.3%	nt	nt
O=c1c(CCc2ccccc2)nc2cnc(N3CCNCC3)nc2n1CCc1ccccc1	nt	nt	nt	-5.7%	nt	nt
